The campaign covered roughly 4,100 compounds. About 1,600 (39%) were called active. Another 25% or so got no clear call; they are omitted. The call rests on the fitted dose curve; in most records, active means well fitted inhibition curve with a large enough effect; inconclusive means small, poorly fitted or top-dose-only effect; inactive means no such curve, though single readings can be large or run the other way. The list shows a part of the results. A call without a number means that no potency is given here.
Potency means the concentration at half of the fitted maximal effect.

The experiment in a line: qHTS Validation assay for Inhibitors of Plasmodium falciparum Dd2 growth in vitro. Further: nearly all actives have a fitted effect of over 70% in size. The following applies: P. falciparum Dd2 in RBCs, SYBR Green growth, 72 h; series mostly up to 28.7 µM. Put shortly: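 P. falciparum Dd2-infected red blood cells (2.5% hematocrit, 0.3% parasitemia) grown 72 h at 37 °C under 5% O2 with compounds in a titration, 29 uM to 0.5 nM final. Growth read as SYBR Green-1 fluorescence after ~16 h lysis; artesunate 300 nM as positive control.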
(Quantitative high-throughput screening tests each substance at several concentrations.)
On to `CC(C)(C)C(=O)NC(=S)Nc1ccccc1N1CCCC1`, for which the Potency result is “inactive”. The same measure for `CC1(COc2cccnc2)COc2ccc(C(=O)NCc3ccc(F)cc3)cc2N1` (stereo not drawn): “inactive”; for `O=C(O)C[C@@H]1CCN(C(=O)C2CCCCC2)C[C@@H]1CCN1CCOCC1`: “inactive”; for `NNC(=O)CN1C(=O)Nc2ccc(Br)cc2C1c1ccccc1` (stereo not drawn): “inactive”.

With `Cc1cc(C)c(Cn2c(=O)n(CCCCC(=O)NCc3ccccc3Cl)c(=O)c3ccccc32)c(C)c1`, the Potency entry was “inactive”.

Regarding `CN(C)C(=O)C1CN(C(=O)Nc2cccc(Br)c2)CC12CCOCC2` (stereo not drawn), the Potency result is “inactive”. With `CCOC(=O)C1CCCN(C(=O)c2ccc3c(c2)N(Cc2ccccc2)C(=O)c2ccccc2S3(=O)=O)C1` (stereo not drawn), the Potency is 6.68 µM (active). As to `COc1ccc(OC)c(NC(=O)c2cc(-c3cc(Cl)ccc3O)n[nH]2)c1`, the Potency was 4.73 µM (active).

On to `Cc1noc(C)c1NC(=O)N1CCC(c2n[nH]c(=O)n2-c2ccccc2)CC1`, for which the Potency entry is “inactive”. `Oc1ccc(Br)cc1-c1cc(-c2ccc(Cl)cc2)n[nH]1`: the Potency is 2.66 µM (active).

In the case of `CC1=C(C(=O)Nc2ccc(C)cc2C)C(c2ccc(Br)cc2)n2ncc(C(=O)Nc3cccc(C)c3)c2N1` (stereo not drawn), the Potency is 3.35 µM (active). In the case of `C1CCC(CNc2c3c(nc4nnnn24)CCCC3)CC1`, the Potency was 13.3 µM (active).

As to `CCOC(=O)c1c(S(=O)(=O)N2CCCC(C(=O)N3CCN(c4cc(C)ccc4C)CC3)C2)c(C)n(C)c1C` (stereo not drawn), the Potency is 1.5 µM (active). On to `O=S(=O)(Cc1ccccc1F)N1CCCC(Cn2c(C3CC3)nc3cccnc32)C1` (stereo not drawn), for which the Potency entry was “inactive”. Regarding `CNC(=O)N1CCC(C2CCN(C(=O)CCCC(=O)O)C2)CC1` (stereo not drawn), the Potency result is “inactive”. In the case of `Oc1ccc(Br)cc1Cn1nnc2ccccc21`, the Potency result was “inactive”.

`O=C(Nc1ccncc1)C1c2ccccc2Oc2ccccc21`: the Potency result is “inactive”. Under `COc1ccc(C(=O)N[C@@H]2CCC[C@@H]2C(=O)NCCCN(C)C)cn1` stands “inactive”; under `Cc1nn(-c2ccccc2)c(C)c1/C=N/Nc1nc2ccccc2[nH]1`, 1.5 µM (active). Under `Cn1nc(-c2nncn2CC2CC2)c2c1CCN(C(=O)c1nn(C)c3ccccc13)C2` stands “inactive”. As to `COc1cc(C2CC(=O)Nc3cc4c(cc32)OCCO4)cc(Br)c1OC` (stereo not drawn), the Potency is 5.31 µM (active). As to `CCOC(=O)C1=C(C)NC(=O)CC1c1cc(OC)c(OC)cc1Br` (stereo not drawn), the Potency was 5.31 µM (active).

For the compound `O=C1NC(=NC2CCCC2)C2(CCN(Cc3ccccc3)C2)N1c1cc(F)cc(F)c1` (stereo not drawn), the Potency is 7.5 µM (active). In the case of `O=C(NNc1ccnc2cc(Cl)ccc12)C1CCCCC1`, the Potency is 7.5 µM (active). The same measure for `COc1cccc(-c2cc3c(=O)n(CCNC(=O)c4cccc5[nH]ccc45)ccn3n2)c1`: “inactive”; for `CCCN(CCC)CCCNc1ccc(C(=O)Nc2cccc(OC)c2)cc1[N+](=O)[O-]`: 5.96 µM (active); for `Cc1ccc(NC(=O)c2c(NC(=O)c3ccco3)sc3c2CCC(C(C)(C)C)C3)c(C)c1` (stereo not drawn): “inactive”. For the compound `Cc1cccc(C(=O)NCc2nnc3c(-c4nc(C(C)C)no4)cccn23)c1`, the Potency result is “inactive”.

These data come from PubChem BioAssay AID1347416 (National Center for Advancing Translational Sciences (NCATS), 2020).
